The list is not random: actives were taken first. Their share in the collection is about 2.6%.
Cruzain Triton: cruzain (T. cruzi) inhibition with detergent. P25779. purified cruzain, Z-FR-AMC fluorescence, 0.01% Triton. Potency, µM, without a hit: max response, negative = inhibition, most hits filed as inhibitors. 200,000 compounds, 0.43% hits. AID 1478;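 also: plate controls were neutral wells for no effect and buffer without enzyme for full effect; nearly all actives have a fitted effect of over 40% in size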
Target sequence (P25779 123-467 limits assumed): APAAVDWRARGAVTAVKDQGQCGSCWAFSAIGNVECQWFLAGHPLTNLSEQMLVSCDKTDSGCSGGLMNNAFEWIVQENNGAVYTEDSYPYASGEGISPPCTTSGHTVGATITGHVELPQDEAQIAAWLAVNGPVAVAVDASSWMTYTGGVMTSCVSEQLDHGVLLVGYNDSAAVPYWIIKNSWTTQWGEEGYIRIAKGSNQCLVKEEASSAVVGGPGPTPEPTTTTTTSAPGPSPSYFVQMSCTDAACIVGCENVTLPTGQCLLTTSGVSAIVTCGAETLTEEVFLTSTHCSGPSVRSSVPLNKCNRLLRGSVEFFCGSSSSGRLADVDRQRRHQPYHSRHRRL
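Steps: dispense cruzain (1.5 nM final) in acetate buffer pH 5.5 with DTT and 0.01% Triton X-100; pin-transfer compounds; incubate 15 min RT; add Z-FR-AMC (2 uM final); read fluorescence every 30 s, using the 60 s intensity change.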
Cruzain inh noDet: blocks cruzain activity in detergent-free assay. P25779. purified cruzain, Z-FR-AMC fluorescence, no detergent. Potency, µM, without a hit: max response, negative = inhibition, usual class: inhibitors. 200,000 compounds, 2.3% hits;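 also: plate controls were enzyme without inhibitor for no effect and buffer without enzyme for full effect; nearly all actives have a fitted effect of over 40% in size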
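Detergent-free condition (0.00005% Triton X-100) in acetate buffer pH 5.5 with DTT. 1.5 nM enzyme and compound were pre-mixed 15 min, then 2 uM Z-FR-AMC substrate added; reaction progress from fluorescence change between first and third reads (60 s).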
* marks the source's active call; other numbers are inactive results; ? = inconclusive; ! = a repeat was not active. Calls follow the shape of the dose curve; as a rule, active = well fitted curve in the direction sought with a large enough effect; inconclusive = small, poorly fitted or top-dose-only effect, or another doubt; inactive = no such curve, though single readings can be large; an effect the other way counts as inactive or inconclusive. Potency is read from the fitted curve at half-maximal effect.

SMILES | Cruzain Triton | Cruzain inh noDet
COc1cc(/C=N/Nc2cccc(C)c2)ccc1OC(=O)c1cccs1 | -3% | 16µM*
CCC(=O)OCN1C(=O)C=CC1=O | 1% | -1%
O=C(CSc1ncnc2ccccc12)c1ccc2c(c1)OCCO2 | -6% | -5%
C/C(Cl)=C/CCl | 7% | -1%
Cc1nnc(NC(=O)CSc2ncnc3scc(-c4ccccc4)c23)s1 | 1% | -26%
C=CCn1c(C)cc(C(=O)COC(=O)CNC(=O)c2ccccc2)c1C | 25µM* | 20µM*
O=C(N/N=C/C=C\c1ccccc1[N+](=O)[O-])c1ccccn1 | -9% | 4%
ClC(Cl)C(Cl)Cl | 5% | -2%
[O-][Br+2]([O-])O | 22µM*! | -25%
CN(C)S(=O)(=O)c1cc(NC(=O)CSc2nn(-c3ccc(Cl)cc3)c(=S)s2)ccc1Cl | -4% | 25µM*
Cc1sc(NC(=O)CN(C)C2CCCCC2)nc1-c1ccc2c(c1)CCN2S(=O)(=O)c1ccccc1 | -5% | 32µM*
COc1ccccc1Nc1nn2c(=O)c3ccc(C(=O)NCCc4ccccc4)cc3nc2s1 | -3% | -20%
COc1cc(C2=N/C(=C\c3ccccc3)C(=O)O2)cc(OC)c1OC | 3% | -8%
CCCCCC(=O)Nc1nc(C)c(-c2csc(Nc3cc(OC)ccc3OC)n2)s1 | 5% | ?
O=C(NCc1ccccc1)NC1COc2ccccc2C1 (stereo unspecified) | 3% | -9%
O=C(c1cn(-c2ccccc2)nc1-c1ccccc1)n1nnc2ccccc21 | -3% | ?
COc1ccc(C2C(C#N)=C(N)Oc3c2c(=O)oc2ccccc32)cc1Cn1cc([N+](=O)[O-])cn1 (stereo unspecified) | -4% | 25µM*
COc1cc(/C=C(\C#N)c2nc3ccccc3[nH]2)ccc1OCc1cccc(C(F)(F)F)c1 | -4% | 1%
CCNc1ncc2nc(-c3cccs3)c(=O)n(Cc3ccc(F)cc3)c2n1 | 0% | -27%
CN(C)S(=O)(=O)c1cccc(NC(=O)COC(=O)c2cc(-c3cccc(Br)c3)nc3ccccc23)c1 | -1% | 10µM*
COc1ccc(/C=C/C(=O)OCCC(C)C)cc1 | 1% | 1%
O=C1OC2(c3cc(Br)c(O)c(Br)c3Oc3c2cc(Br)c(O)c3Br)c2c(Cl)c(Cl)c(Cl)c(Cl)c21 | 16µM* | ?
COc1cccc(N2CCN(C(=O)c3ccc(CS(=O)c4cccc(Cl)c4)o3)CC2)c1 (stereo unspecified) | -6% | 3%
NC(=O)N1CC(O)CC1C(=O)Nc1ccc(Cl)c(Cl)c1 (stereo unspecified) | -1% | 8%
N/N=C1/c2ccccc2N[C@H]1OC(=O)Nc1cccc(Cl)c1 | 2% | -5%
SMILES | Cruzain Triton | Cruzain inh noDet
CCCn1c(=N)c(C(=O)NCc2cccnc2)cc2c(=O)n3cccc(C)c3nc21 | -2% | 3%
CCCOc1ccc(Br)cc1-c1cc(-c2ccc(Cl)cc2)[nH]c1-c1ccncc1 | 0% | ?
CCOc1ccc(NC(=O)CCc2nc3cccnc3n2-c2ccccc2)cc1 | -2% | -6%
Cc1cc(NC(=O)COC(=O)[C@H](Cc2c[nH]c3ccccc23)NC(=O)c2ccc(F)cc2)no1 | 14µM* | ?
O=C(COC(=O)/C=C/c1nc2ccccc2s1)Nc1cccc(Cl)c1Cl | -2% | 10µM*
COc1ccc(C(=O)NCc2ccc3c(c2)CCN3C(=O)c2ccccc2)cc1 | -1% | 14%
Fc1ccccc1COc1ccccc1/C=N/Nc1nc(N2CCCC2)nc(N2CCCC2)n1 | -3% | ?
COc1cc2[nH]c(=O)n(Cc3ccc(C(=O)N4CCN(c5cc(Cl)ccc5C)CC4)cc3)c(=O)c2cc1OC | -2% | -1%
Cc1cc(C)c(-c2csc(Cc3nc(-c4cc5ccccc5oc4=O)cs3)n2)cc1C | -2% | 10µM*
COc1cc2c(cc1NC(=O)COc1ccc3ccccc3c1)oc1ccccc12 | -6% | 10µM*
Cc1ccc(CNC(=O)COC(=O)c2ccc(Cl)c(N)c2)cc1 | 0% | 1%
O=C(O)CCNc1ncnc2nc[nH]c12 | 3% | 3%
Oc1ccc(C=Nc2cccc3ncccc23)c(O)c1 | -3% | -7%
Cc1ccc(S(=O)(=O)c2nc(-c3cccs3)oc2SCc2ccc(F)cc2)cc1 | -5% | -15%
O=C(Nc1cccc(C(F)(F)F)c1)c1ccc2nc(-c3ccco3)c(-c3ccco3)nc2c1 | 14µM* | ?
CCOC(=O)c1c(C)n(Cc2ccco2)c2c1cc(O)c1ccccc12 | -2% | 25µM*
COc1ccc(CCNC(=O)c2ccc3nc(-c4ccco4)c(-c4ccco4)nc3c2)cc1OC | 14µM* | -6%
O=C(Cc1ccccc1)Nc1ccc(NC(=O)c2cccc(Cl)c2)cc1 | 0% | 25µM*
COc1ccccc1-n1c(SCC(=O)Nc2nnc(C)s2)nc2c(c1=O)SCC2 | 22µM* | -5%
O=C(N/N=C/c1c[nH]c2ccccc12)c1cccc([N+](=O)[O-])c1 | -12% | 1%
Cc1ccccc1C(=O)Nc1ccc2oc(-c3ccc(Cl)c(Cl)c3)nc2c1 | 0% | -8%
Cc1ccc(S(=O)(=O)N(CC(=O)Nc2c(C)cccc2C)c2cccc(Cl)c2)cc1 | -5% | -11%
O=C(Nc1nc(-c2ccco2)c(-c2ccco2)s1)C1CCC1 | -9% | -6%
CN(C)S(=O)(=O)c1ccc(NC(=O)N2CCN(c3ccccc3)CC2)cc1 | 4% | -29%
CCOc1ccc(NC(=S)Nc2cc(OC)c(Cl)cc2OC)cc1 | -10% | 2%
SMILES | Cruzain Triton | Cruzain inh noDet
COc1ccc(C(=O)Nc2ccc3oc(-c4cc(Cl)ccc4Cl)nc3c2)cc1Br | 0% | 6%
COc1cccc(N2CCN(Cc3cc(=O)oc4cc(C)ccc34)CC2)c1 | -4% | 0%
CC(C)Sc1nc2sc3c(c2c(=O)n1Cc1ccccc1)CCCC3 | -2% | -4%
CCOc1ccc(CCNC(=O)c2ccc3c(c2)c(C)c(C)n3Cc2ccccc2)cc1OCC | 0% | ?
Cc1sc2ncnc(SCc3ccco3)c2c1C | -9% | -17%
Nc1ncc(S(=O)(=O)NCc2cccc(Cl)c2)cn1 | 0% | 2%
O=C1OC(c2ccccc2)=N/C1=C\C=C\c1ccccc1[N+](=O)[O-] | 13µM* | 16µM*
Cc1nn(-c2ccccc2)c(C)c1/C=N/Nc1nc2ccccc2[nH]1 | ? | 25µM*
Cc1cc(-c2csc(NC(=O)c3cccc(S(=O)(=O)N(C)C)c3)n2)c(C)n1-c1ccccc1 | -5% | 7.9µM*
Cc1ccc(C(=O)N/N=C/c2ccc(-c3ccccc3[N+](=O)[O-])o2)cn1 | -10% | 1%
COc1cccc2cc(/C(C)=N/Nc3nc(-c4cc(C)ccc4C)cs3)c(=O)oc12 | -16% | 5µM*

Bioassay records: PubChem, National Center for Advancing Translational Sciences (NCATS)
